# Experimental data from the supplement of paper PMC13392028.
# In all, about 4,100 sequences were measured (“RBNS R-value (6-mer enrichment in protein-bound RNA vs input library)”: median about 0.96, highest 2% from about 2.4 on). Many of the other results were omitted from the sample, so the highest values are more common in it than they were.
# Tested on: PyIESI-1 RRM domain (Plasmodium yoelii PY17X_0911200 aa 795-956, GST fusion)
# Test: RBNS R-value (6-mer enrichment in protein-bound RNA vs input library) (ratio); higher = stronger binding preference; the methods of the paper give 50 / 100 / 500 nM protein instead
# Procedure: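 RNA Bind-n-Seq: recombinant GST-tagged IESI-1 RRM domain was incubated at room temperature with a random 40-nt in vitro transcribed RNA library at 250, 500 or 1000 nM protein. Bound RNA was pulled down on glutathione beads and sequenced. R-value is the enrichment of each 6-mer in the bound RNA relative to the input library. Each 6-mer sits inside the random 40-mer context, not as an isolated oligo. Values are replicate 1 only.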
Sequence,RBNS R-value (protein concentration: 250 nM),RBNS R-value (protein concentration: 500 nM),RBNS R-value (protein concentration: 1000 nM)
GCGAUG,2.65,2.56,2.65
AAUGUU,0.8,0.836,0.819
UGAUCU,2.74,2.75,2.93
UCGAUC,1.05,1.07,1.11
UCCUCG,0.965,0.991,0.988
AGAUAU,0.962,0.983,1
CUUGAA,1.18,1.17,1.15
GACAUG,1.52,1.48,1.5
GAUAUA,1.32,1.36,1.53
CCGAUA,1.32,1.36,1.43
AAUGAG,1.03,1.07,1.04
GACUCG,1.11,1.13,1.07
UGGAUC,0.876,0.876,0.852
UAUGAG,0.865,0.899,0.898
UGGCCA,1.26,1.22,1.24
GAAAGG,1.1,1.08,1.01
GAUGAA,4.07,3.66,3.68
CAGUUC,0.829,0.84,0.843
UGAUAU,3.72,3.77,4.19
AUGAUG,8.6,7.43,7.47
AUUGAC,1.45,1.46,1.49
GAUUUC,3.38,3.2,3.32
AAUUUG,1.6,1.54,1.6
GAUGAU,6.07,5.52,5.59
AGAUAA,0.936,1,1.02

Sequence,RBNS R-value (protein concentration: 250 nM),RBNS R-value (protein concentration: 500 nM),RBNS R-value (protein concentration: 1000 nM)
UUGGUC,0.872,0.953,0.884
ACGAUA,1.21,1.3,1.37
GAAUCA,0.819,0.828,0.81
UCUGUU,0.847,0.911,0.878
AUCCCU,0.892,0.921,0.934
GUAUGU,0.702,0.701,0.677
UGAUGU,7,6.29,6.39
ACGCUG,1.14,1.13,1.13
GAAUGA,2.5,2.31,2.3
GGGCAC,1.06,1.04,1.06
GAUAAU,1.7,1.73,1.86
GGGCUU,1.01,1.02,1.01
UUGUUA,0.717,0.765,0.738
UAUGAA,0.826,0.838,0.811
CAUUUA,0.421,0.449,0.427
CCAAAA,1.14,1.1,1.11
AUUUGG,1.56,1.52,1.53
AGUGUA,0.664,0.68,0.657
UGAUAC,3.65,3.59,3.96
AAUUUC,1.1,1.11,1.15
UGCGCU,1.27,1.25,1.26
CGUCGU,0.673,0.674,0.653
UAUGUA,0.585,0.616,0.581
CAAUCG,0.873,0.879,0.886
CGAUUC,2.08,2.12,2.24

Sequence,RBNS R-value (protein concentration: 250 nM),RBNS R-value (protein concentration: 500 nM),RBNS R-value (protein concentration: 1000 nM)
UCGAAU,0.871,0.871,0.846
UCCAGU,0.838,0.85,0.831
GUUUGG,0.834,0.866,0.813
CAUUAG,0.57,0.593,0.579
AAAGCA,0.883,0.885,0.861
GUGAUG,5.06,4.7,4.68
AGAUGU,1.45,1.47,1.54
GAUUGU,1.51,1.5,1.51
ACUGAU,4.56,4.17,4.36
CAUUGC,1.1,1.11,1.11
CAUGGC,1.06,1.08,1.1
GAGGCA,1.07,1.06,1.04
UGAUGA,9.09,7.87,7.73
CGGAGC,1.02,1.01,1
GUACUA,0.638,0.638,0.595
GAUACC,1.83,1.85,1.99
UAGGAG,0.934,0.936,0.887
AGUGAA,0.884,0.89,0.844
AAUGGU,0.878,0.894,0.881
CAUGAA,0.887,0.913,0.901
CAUUGA,2.25,2.16,2.24
AUUUGU,1.19,1.18,1.16
AUGAAG,1.53,1.51,1.47
GAUGAC,3.66,3.41,3.46
UAUGCG,0.859,0.856,0.873

Sequence,RBNS R-value (protein concentration: 250 nM),RBNS R-value (protein concentration: 500 nM),RBNS R-value (protein concentration: 1000 nM)
ACGAUG,2.5,2.46,2.59
AAUCCC,0.954,0.955,0.949
UGCUCA,0.956,0.977,1
AAUGCG,0.941,0.968,0.97
GGGUUU,0.955,0.992,0.97
GAUUUA,2.58,2.52,2.7
GGGAUG,1.3,1.28,1.27
UGGGUA,0.987,1.02,0.989
AAUUUU,1.02,1.02,1.06
UAUUAC,0.487,0.514,0.489
UGAUGC,6.04,5.5,5.71
UUGAGU,1.03,1.07,1.03
GUGGCG,0.953,0.954,0.937
UUGAUU,7.23,6.65,6.84
CGAUUG,2.25,2.18,2.2
UGAUAG,4.53,4.33,4.55
CGUGAU,3.46,3.26,3.39
GCGAUU,2.19,2.21,2.28
AUUAAC,0.87,0.859,0.881
UGAUUC,6.24,5.67,5.91
CCCUCC,1.15,1.13,1.17
CCGGCG,1.06,1.09,1.08
